The list is not random: actives were taken first. Their share in the collection is about 3.2%.
RGS12 GoLoco inh: blocks human Gai1 binding to RGS12 GoLoco peptide, red readout; AID 880; actives 0.44% (n = 230,000); Potency, µM (series often up to 61.6 µM), for the others: at the top dose activity, negative = inhibition, actives largely listed as inhibitors; P63096; Gai1:RGS12 GoLoco peptide FP, rhodamine, 10 min; active = well fitted inhibition curve with a large enough effect, not every such curve was filed as active; inactive = no such curve, though single readings can be large or run the other way; also: nearly all actives have a fitted effect of over 30% in size
Target sequence (P63096 whole entry, looked up): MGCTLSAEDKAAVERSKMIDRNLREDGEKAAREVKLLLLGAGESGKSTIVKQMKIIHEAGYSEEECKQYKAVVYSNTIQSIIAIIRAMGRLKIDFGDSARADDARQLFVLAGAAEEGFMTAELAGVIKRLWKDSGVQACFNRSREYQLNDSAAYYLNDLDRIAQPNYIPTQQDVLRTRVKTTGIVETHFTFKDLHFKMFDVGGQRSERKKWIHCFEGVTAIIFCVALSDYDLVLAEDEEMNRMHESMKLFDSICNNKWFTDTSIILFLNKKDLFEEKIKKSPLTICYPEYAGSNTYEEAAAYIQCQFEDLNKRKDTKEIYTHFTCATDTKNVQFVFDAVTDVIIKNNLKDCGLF
Tau fibril FP: blocks human tau fibril formation measured by polarization; K18 P301L tau heparin fibrillization, Alexa594 FP, 6 h; P10636; Potency, µM (series often up to 57.7 µM), for inactives: top-dose activity, negative = inhibition, actives largely listed as inhibitors; actives 0.39% (n = 280,000); also: nearly all actives have a fitted effect of over 55% in size
Target sequence (P10636 561-689 P618L limits assumed): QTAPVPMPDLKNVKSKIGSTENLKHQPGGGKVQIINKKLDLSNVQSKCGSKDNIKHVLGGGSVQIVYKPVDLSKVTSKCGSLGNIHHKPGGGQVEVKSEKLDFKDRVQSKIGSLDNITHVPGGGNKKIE
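Recombinant K18 P301L […], labeled with Alexa 594 at 0.24 uM over 15 uM unlabeled; heparin inducer 20 uM final; 37 C, 6 hr; FP endpoint.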
Tau fluor counter: counter-screen for tau fibril formation inhibitors. tau K18 P301L Alexa594 fluorescence, heparin fibrillization. Potency, µM (titrated, usually from 57.7 µM), for the others: top-dose activity change, negative = decrease. actives 0.93% (n = 280,000); also: nearly all actives have a fitted effect of over 55% in size
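Human K18 P301L tau (15 uM unlabeled plus 0.24 uM Alexa 594-labeled, final) in 100 mM sodium acetate pH 7 was mixed with compound and 20 uM heparin and incubated 6 hr at 37 C.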
TexasRed fluor: counter-screen for TRb-SRC2 inhibitors: fluorescence interference; AID 1479; actives 0.29% (n = 280,000); TRb/SRC2 Texas Red total fluorescence interference; Potency, µM (titrated, usually from 106 µM), for the others: top-dose fluorescence change, negative = quenching; active = well fitted curve in either direction with a large enough effect; inconclusive = small, poorly fitted or top-dose-only effect
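Human TRb ligand-binding domain at 0.6 uM with 20 nM Texas Red SRC2 peptide in Tris buffer containing 1 uM T3 and 5% DMSO, incubated with compound 5 h at ambient temperature. Total fluorescence (555/632 nm) calculated as parallel + 2 × perpendicular.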
Tau fibril ThT: inhibitors of human tau fibril formation, thioflavin T binding; Potency, µM (highest dose often 57.4 µM), without a hit: top-dose activity, negative = inhibition, hits mostly inhibitors; P10636; recombinant tau K18 P301L (four-repeat tau fragment), heparin-induced fibrillization, ThT fluorescence; actives 2.1% (n = 270,000); also: nearly all actives have a fitted effect of over 55% in size
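Aggregation was driven by heparin (20 uM final) acting on recombinant tau […] bearing P301L in 100 mM sodium acetate pH 7; fibrils were detected with Thioflavin T.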
TRb-SRC2 inh: inhibitors of human thyroid hormone receptor beta-SRC2 interaction; P10828; TRbeta-SRC2 peptide binding, fluorescence polarization; receptor liganded with 1 µM T3; Potency, µM (highest dose often 106 µM), for the others: at the highest dose activity change, negative = inhibition, usual class: inhibitors; actives 0.065% (n = 280,000); AID 1469;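 also: plate controls were bound peptide for no effect and peptide without receptor for full effect; nearly all actives have a fitted effect of over 50% in size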
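Read-out is fluorescence polarization (555 nm excitation, 632 nm emission) of a Texas Red SRC2 coactivator peptide; loss of signal reflects blocked binding to human TRb ligand-binding domain in the presence of 1 uM T3.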
* marks the source's active call; other numbers are inactive results; ? = inconclusive; . = not tested or not shown; [ ] = dose if it differs, or a comment. Unless noted, calls follow the shape of the dose curve; as a rule, active = well fitted curve in the direction sought with a large enough effect; inconclusive = small, poorly fitted or top-dose-only effect, or another doubt; inactive = no such curve, though single readings can be large; an effect the other way counts as inactive or inconclusive. Unless noted, % is scaled to controls: 0 for no effect and ±100 for the full control effect; potency is read from the fitted curve at half-maximal effect.

SMILES	RGS12 GoLoco inh	Tau fibril FP	Tau fluor counter	TexasRed fluor	Tau fibril ThT	TRb-SRC2 inh
COc1ccc(/C=C2\SC(=O)N(CC(=O)Nc3cccnc3)C2=O)cc1OC	2.3%	-4.8%	-14.3%	-2.6%	-15.3%	5.0%
COC(=O)C1=C(C)N=C2SCCC(=O)N2C1c1cc(Br)ccc1OC (stereo unspecified)	.	3.1%	?	2.8%	5.01µM*	6.0%
CCCNS(=O)(=O)c1ccc2nc(NC(=O)c3ccc(F)cc3)sc2c1	.	?	-25.6%	-2.2%	28.2µM*	-1.3%
CCCSCCCNC(=O)C1CCN(C(=O)c2cc3sccc3n2C)CC1	.	-4.4%	-23.9%	31.6µM*[quencher]	-18.8%	-8.8%
CCC(=O)Nc1ccc(S(=O)(=O)N2CCOCC2)cc1	-1.6%	2.0%	-6.2%	-1.1%	-9.0%	-16.3%
CNC(=S)N1CCN(c2ccc([N+](=O)[O-])cc2)CC1	-5.2%	-1.5%	-6.1%	1.5%	5.62µM*	-0.5%
Cc1cc(=O)n(CCCO)c(O)c1C#N	-6.0%	-8.0%	-2.8%	0.3%	?	4.7%
c1nc(NCCc2cnc[nH]2)c2[nH]cnc2n1	0.0%[14.2 µM]	.	.	.	.	.
CC(=O)N1CCN(c2ccc(Nc3nc(C)nc4c3oc3ccccc34)cc2)CC1	-3.5%	2.1%	?	-11.6%	8.91µM*	-1.5%
COc1ccc(-c2nc(-c3ccccc3)c(-c3ccc(O)cc3)[nH]2)cc1	.	?	14.1µM*[quencher]	-4.1%	?	3.8%
CN(C)c1ccc(/C=N\NC(=O)c2cccc3cc[nH]c23)cc1	-1.4%	0.0%	?	-5.8%	10µM*	6.3%
COc1ccccc1NC(=O)CN1CCN(CC(=O)Nc2ccc(Cl)c(C(F)(F)F)c2)CC1	4.3%	-7.1%	-24.0%	-2.7%	-5.8%	-4.9%
COc1cc(OC)cc(-c2nnc3n2N=C(c2ccc(OC)cc2OC)CS3)c1	.	.	.	-4.0%	.	3.8%
CN1CCc2ccccc2[C@@H]1Cc1ccccc1NC(=O)c1sc2ccccc2c1Cl	-4.0%[14.2 µM]	.	.	.	.	.
COc1ccc(/C=C(\C#N)c2nc3ccccc3n2C)c(OC)c1	.	7.4%	?	-26.3%	14.1µM*	-1.6%
O=C(N/N=C/c1cccc(Oc2ccc([N+](=O)[O-])cc2[N+](=O)[O-])c1)c1cncc(Br)c1	-1.6%	4.4%	8.91µM*[quencher]	3.5%	?	-0.4%
Cc1cc(=O)[nH]c2c(N=Nc3ccc(O)cc3)c(N)nn12	16.6%	9.7%	-25.7%	-20.2%[53 µM]	8.91µM*	7.9%[53 µM]
COc1ccc(-c2cnnc(N/N=C/c3ccc(O)cc3)n2)cc1	7.5%	1.2%	?	-6.0%	?	2.4%
C#CCCCO/N=C1/C[C@@H](O)[C@@H](O)[C@@H]2[C@@H]3C(=O)N(Cc4ccc5c(c4)OCO5)C(=O)[C@H]3CC[C@H]12	.	0.2%[11.6 µM]	1.6%[11.6 µM]	-22.3%[11.2 µM]	-5.5%[11.5 µM]	5.7%[11.2 µM]
COC(=O)C(=C/C=C/c1ccco1)C(=O)OC	-1.6%	-8.6%	-14.9%	-4.8%	?	3.0%
O=C(N/N=C/c1c[nH]c2ccccc12)c1cccc([N+](=O)[O-])c1	7.7%	?	?	-8.9%	?	-2.4%
O=C[C@@H]1CCCN1C(=O)[C@@H]1CCCN1C(=O)OCc1ccccc1	-14.0%	22.4µM*	-24.3%	0.8%	17.8µM*	-9.3%
COC(=O)C/C=C/[C@@H](C)[C@H](NC(=O)OCC(Cl)(Cl)Cl)c1ccc2ccccc2c1	-76.4%	-7.4%	-7.3%	-1.6%	1.9%	5.3%
CCOC(=O)c1c(NC(=O)Cc2coc3cc(C)ccc23)sc2c1CCCC2	.	-4.1%	-19.6%	0.1µM*[quencher]	?	?
O=C(Nc1ccc(-c2nc3ccccc3s2)c(O)c1)c1ccc(Br)cc1	.	-14.4%	-3.7%	4.1%	?	-1.7%
SMILES	RGS12 GoLoco inh	Tau fibril FP	Tau fluor counter	TexasRed fluor	Tau fibril ThT	TRb-SRC2 inh
COC(=O)C1=C(C(=O)OC)[C@@H]2N(C)c3ccccc3[C@@]23C[C@@H](CO)N(C(=O)c2cc(C)oc2C)C3=N1	7.8%[14.2 µM]	-0.6%[11.6 µM]	-4.9%[11.6 µM]	3.1%[11.2 µM]	6.2%[11.5 µM]	7.8%[11.2 µM]
Oc1nc(Nc2ccc(Cl)cc2Cl)sc1/C=C1\C=Nc2ccccc21	140.1%	8.8%	?	-15.0%	8.91µM*	0.2%
Oc1ccccc1/C=N/NC(=S)NC1CC2C=CC1C2 (stereo unspecified)	10.4%	5.3%	?	-1.2%	-0.5%	1.2%
COC(=O)c1ccc(N2CCC(c3cc(-c4ccc(OC)cc4)n[nH]3)CC2)c([N+](=O)[O-])c1	2.5%	?	?	0.0%	3.55µM*	-11.6%
O=C(N/N=C/c1ccc([N+](=O)[O-])cc1)c1ccc(COc2ccccc2-c2ccccc2)cc1	4.2%	3.3%	12.6µM*[quencher]	-2.1%	?	-7.6%
c1ccc(-c2csc(Nc3ccc4c(c3)OCCO4)n2)cc1	1.5%	-5.9%	14.1µM*[quencher]	-3.3%	12.6µM*	-8.8%
Cc1cc(NC(=O)Nc2ccc(N(C)C)cc2)c2cc(F)cc(F)c2n1	-9.7%	-6.1%	7.94µM*[quencher]	-14.5%	?	-9.6%
Oc1ccc(/C=N/Nc2ccc(C(F)(F)F)cn2)cc1	3.1%	20.6%	11.2µM*[quencher]	-3.0%	?	1.4%
Cc1oc2c(O)c(O)ccc2c(=O)c1-c1cnn(-c2ccccc2)c1	2.24µM*	3.2%	-1.8%	-1.0%	-3.1%	-8.6%
COc1ccc(S(=O)(=O)Cc2ccc(C(=O)NC3CC3)o2)cc1	-8.9%	-0.7%	-0.1%	2.6%	-4.3%	1.7%
Cc1ccc(/C=N/Nc2nc3ccccc3s2)o1	4.6%	?	14.1µM*[quencher]	-9.3%	?	3.2%
COc1ccc(NC(=S)Nc2ccccc2)c(OC)c1	6.8%	-4.7%	-13.0%	-0.2%	-8.8%	-4.4%
N#CC1=C(N)NC(SCc2ccc(F)cc2)=C(C#N)C12CCCCC2	-1.9%	?	17.8µM*[quencher]	-1.8%	-8.0%	-4.1%
Cc1nn(-c2ccccc2)c2c1C1(C(=O)N(C)c3ccccc31)C(C#N)=C(N)O2 (stereo unspecified)	-8.3%	?	?	-4.5%	22.4µM*	-0.7%
COc1ccccc1-n1c(SCC(=O)NC2CCS(=O)(=O)C2)nc2cc([N+](=O)[O-])ccc21 (stereo unspecified)	4.4%	4.7%	-16.5%	-2.0%	-1.1%	8.6%
O=[N+]([O-])c1cccc(-c2nc3ccc([N+](=O)[O-])cc3[nH]2)c1	39.3%	12.2%	?	-1.4%	?	8.0%
Clc1nnc(NN=C2CCCC2)c2ccccc12	2.6%	-11.7%	?	-2.5%	25.1µM*	7.4%
CN1CCN(c2cc(N3CCc4ccccc4C3)c(F)cc2[N+](=O)[O-])CC1	2.7%	-0.6%	-26.6%	-2.1%	12.6µM*	-3.0%
